Data from PubChem BioAssay (NCI).
The panel holds about 83,000 compounds, 20% with a hit somewhere; the sample as a whole holds those more often.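 Treatment: one concentration, 48 hours, 96-well format. Scoring: percent growth, with anything below 10 considered active.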 The source made the active and inactive calls.

Key:
Assay in all cases: NCI-60 one-dose screen, 48 h (100 = growth as untreated, 0 = no growth, -100 = all killed)
Conditions in all cases: 10 µM
HCT-15 colon = test system: HCT-15 colon
HT29 colon = test system: HT29 colon
SNB-75 CNS = test system: SNB-75 CNS
SNB-19 CNS = test system: SNB-19 CNS
U251 CNS = test system: U251 CNS
PC-3 prostate = test system: PC-3 prostate
SK-MEL-5 melanoma = test system: SK-MEL-5 melanoma
UACC-62 melanoma = test system: UACC-62 melanoma
LOX IMVI melanoma = test system: LOX IMVI melanoma
SK-MEL-28 melanoma = test system: SK-MEL-28 melanoma
SK-MEL-2 melanoma = test system: SK-MEL-2 melanoma
SN12C renal = test system: SN12C renal
UO-31 renal = test system: UO-31 renal
TK-10 renal = test system: TK-10 renal
ACHN renal = test system: ACHN renal
CAKI-1 renal = test system: CAKI-1 renal
A498 renal = test system: A498 renal
CCRF-CEM leukemia = test system: CCRF-CEM leukemia
MOLT-4 leukemia = test system: MOLT-4 leukemia

Measured: growth

Cn1c([N+](=O)[O-])cnc1C=C1C(=O)c2ccccc2C1=O
active: SK-MEL-2 melanoma 1.67%
inactive: HCT-15 colon 23.2% | HT29 colon 56.1% | SNB-75 CNS 51% | SNB-19 CNS 85.1% | U251 CNS 57.2% | PC-3 prostate 60.1% | SK-MEL-5 melanoma 42.6% | UACC-62 melanoma 17.5% | LOX IMVI melanoma 21.7% | SK-MEL-28 melanoma 39.2% | SN12C renal 42.9% | UO-31 renal 20.7% | TK-10 renal 48.8% | ACHN renal 37.4% | CAKI-1 renal 37.3% | A498 renal 70.1% | CCRF-CEM leukemia 18.4% | MOLT-4 leukemia 21.8%

COc1ccc(-c2ccc(-c3ccc(C(=N)N)c(F)c3)s2)cc1
active: HCT-15 colon -78.9% | HT29 colon -90% | SNB-75 CNS -98.9% | SNB-19 CNS -89.6% | U251 CNS -95.1% | PC-3 prostate -88.6% | SK-MEL-5 melanoma -93.9% | UACC-62 melanoma -88.9% | LOX IMVI melanoma -84.3% | SK-MEL-28 melanoma -91.5% | SK-MEL-2 melanoma -75.3% | SN12C renal -79.2% | UO-31 renal -86.8% | TK-10 renal -96.4% | ACHN renal -89.7% | CAKI-1 renal -89.8% | A498 renal -97.4% | CCRF-CEM leukemia -68.3% | MOLT-4 leukemia -80.1%

Cc1ccc(C)c2c1sc1nc3n[nH]c(N)c3c(=N)n12
inactive: HCT-15 colon 102% | HT29 colon 111% | SNB-75 CNS 88.5% | SNB-19 CNS 99% | U251 CNS 100% | PC-3 prostate 85.7% | SK-MEL-5 melanoma 99.3% | UACC-62 melanoma 108% | LOX IMVI melanoma 96.2% | SK-MEL-28 melanoma 106% | SK-MEL-2 melanoma 96.1% | SN12C renal 104% | UO-31 renal 85.8% | TK-10 renal 116% | ACHN renal 101% | CAKI-1 renal 90.5% | A498 renal 103% | CCRF-CEM leukemia 97.3% | MOLT-4 leukemia 96%

COc1ccc(-c2cn[nH]c2-c2cc(OC)c(OC)c(OC)c2)cc1
active: HT29 colon 3.22% | SK-MEL-5 melanoma -17.1% | A498 renal -12.1% | CCRF-CEM leukemia 6.38% | MOLT-4 leukemia 4.95%
inactive: HCT-15 colon 10.8% | SNB-75 CNS 44.7% | SNB-19 CNS 45.5% | U251 CNS 16.2% | PC-3 prostate 14.1% | UACC-62 melanoma 38% | LOX IMVI melanoma 27.3% | SK-MEL-28 melanoma 43.6% | SK-MEL-2 melanoma 29.2% | SN12C renal 26.3% | UO-31 renal 33% | TK-10 renal 58% | ACHN renal 20.7% | CAKI-1 renal 17.4%

CC(C)C[C@H](NC(=O)Cn1ccc2ccccc2c1=O)B(O)O
active: MOLT-4 leukemia 9.94%
inactive: HCT-15 colon 57.9% | HT29 colon 44.7% | SNB-75 CNS 96.8% | SNB-19 CNS 76.8% | U251 CNS 87.6% | PC-3 prostate 86.9% | SK-MEL-5 melanoma 37.9% | UACC-62 melanoma 49.8% | LOX IMVI melanoma 50.6% | SK-MEL-28 melanoma 48.7% | SK-MEL-2 melanoma 63.5% | SN12C renal 75.8% | UO-31 renal 50.6% | TK-10 renal 11.7% | ACHN renal 29.1% | CAKI-1 renal 40.6% | A498 renal 30.1% | CCRF-CEM leukemia 15.2%

O=c1oc2cc(OS(=O)(=O)C3CC3)ccc2c2c1CCCCCC2
inactive: HCT-15 colon 72.8% | HT29 colon 25.9% | SNB-75 CNS 98.7% | SNB-19 CNS 88.2% | U251 CNS 79.1% | PC-3 prostate 68.7% | SK-MEL-5 melanoma 37.3% | UACC-62 melanoma 71.3% | LOX IMVI melanoma 85.8% | SK-MEL-28 melanoma 93.7% | SK-MEL-2 melanoma 103% | SN12C renal 82.8% | UO-31 renal 83.4% | TK-10 renal 121% | ACHN renal 82.1% | CAKI-1 renal 79.4% | A498 renal 63.8% | CCRF-CEM leukemia 64.4% | MOLT-4 leukemia 65.6%

CNCCCNCCCN1C(=O)c2ccc3c4c(ccc(c24)C1=O)C(=O)N(CCCNCc1ccccc1OC)C3=O
inactive: HCT-15 colon 28% | SNB-75 CNS 15.9% | SNB-19 CNS 36.6% | UO-31 renal 18.2% | ACHN renal 16.6% | CAKI-1 renal 24.6% | A498 renal 28.8%
active: HT29 colon -23.4% | U251 CNS 6.5% | PC-3 prostate 1.85% | SK-MEL-5 melanoma -94.2% | UACC-62 melanoma -42.2% | LOX IMVI melanoma -58.3% | SK-MEL-28 melanoma -48.2% | SK-MEL-2 melanoma -49.9% | SN12C renal 2.51% | TK-10 renal -14% | CCRF-CEM leukemia 4.62% | MOLT-4 leukemia -23.8%

S=C(Cc1ccc(-c2ccccc2)cc1)N1CCOCC1
inactive: HCT-15 colon 104% | HT29 colon 103% | SNB-75 CNS 83.1% | SNB-19 CNS 110% | U251 CNS 96.6% | PC-3 prostate 76.7% | SK-MEL-5 melanoma 92.9% | UACC-62 melanoma 87.2% | LOX IMVI melanoma 92% | SK-MEL-28 melanoma 106% | SK-MEL-2 melanoma 88.5% | SN12C renal 99.8% | UO-31 renal 83.9% | TK-10 renal 99.7% | ACHN renal 98.4% | CAKI-1 renal 90.4% | A498 renal 82% | CCRF-CEM leukemia 91.8% | MOLT-4 leukemia 99.7%

CCCCCCOc1ccc(/C=C/C(=O)c2ccc(B(O)O)cc2)cc1
inactive: HCT-15 colon 75.1% | HT29 colon 74.5% | SNB-75 CNS 58.5% | SNB-19 CNS 104% | U251 CNS 77.5% | PC-3 prostate 72.6% | SK-MEL-5 melanoma 81.4% | UACC-62 melanoma 79% | LOX IMVI melanoma 83.7% | SK-MEL-28 melanoma 106% | SK-MEL-2 melanoma 78% | SN12C renal 71.4% | UO-31 renal 51.6% | TK-10 renal 85.2% | ACHN renal 89.5% | CAKI-1 renal 61.5% | A498 renal 70.4% | CCRF-CEM leukemia 59.1% | MOLT-4 leukemia 58.3%

CC(=O)[C@H]1CC[C@H]2[C@@H]3CC[C@@H]4CC=C(C=O)C[C@]4(C)[C@H]3CC[C@]12C
inactive: HCT-15 colon 96.7% | HT29 colon 90.7% | SNB-75 CNS 80.5% | SNB-19 CNS 97.8% | U251 CNS 88.5% | PC-3 prostate 78.5% | SK-MEL-5 melanoma 90.3% | UACC-62 melanoma 79.1% | LOX IMVI melanoma 93.7% | SK-MEL-28 melanoma 93.9% | SK-MEL-2 melanoma 99.3% | SN12C renal 93.4% | UO-31 renal 84.8% | TK-10 renal 85.2% | ACHN renal 92.4% | CAKI-1 renal 88.5% | A498 renal 76.8% | CCRF-CEM leukemia 82.6% | MOLT-4 leukemia 72.8%

CC(C)C[C@H](NC(=O)Cn1ccc(Nc2ccccc2)cc1=O)B(O)O
inactive: HCT-15 colon 72.1% | SNB-75 CNS 79.9% | SNB-19 CNS 68% | U251 CNS 65.9% | PC-3 prostate 58.9% | UACC-62 melanoma 25% | SK-MEL-28 melanoma 10.6% | SN12C renal 47.9% | UO-31 renal 53.9% | TK-10 renal 13.5% | ACHN renal 10.1% | CAKI-1 renal 45.3%
active: HT29 colon 1.28% | SK-MEL-5 melanoma 2.17% | LOX IMVI melanoma 3.14% | SK-MEL-2 melanoma -2.39% | A498 renal -1.76% | CCRF-CEM leukemia 3.67% | MOLT-4 leukemia 1.94%

CCC(O)c1ccc(Br)cc1NC(=O)c1cccc(Cl)c1 (centres undefined)
active: UACC-62 melanoma -27.5% | LOX IMVI melanoma 0.289% | UO-31 renal -11.6% | CAKI-1 renal 7.99% | CCRF-CEM leukemia 6.46%
inactive: HCT-15 colon 28.5% | HT29 colon 83.7% | SNB-75 CNS 38.8% | SNB-19 CNS 21.2% | U251 CNS 11.7% | PC-3 prostate 34.2% | SK-MEL-5 melanoma 10.7% | SK-MEL-28 melanoma 29.3% | SK-MEL-2 melanoma 34% | SN12C renal 18.7% | TK-10 renal 41.9% | ACHN renal 15.6% | A498 renal 25.3% | MOLT-4 leukemia 10.1%

CN(C)CCCN(Cc1ccccc1O)C(=S)Nc1ccc(Cl)cc1
inactive: HCT-15 colon 93% | HT29 colon 106% | SNB-75 CNS 79.5% | SNB-19 CNS 94.7% | U251 CNS 101% | PC-3 prostate 93.8% | SK-MEL-5 melanoma 91.3% | UACC-62 melanoma 108% | LOX IMVI melanoma 98.4% | SK-MEL-28 melanoma 109% | SK-MEL-2 melanoma 112% | SN12C renal 98.2% | UO-31 renal 78.8% | TK-10 renal 104% | ACHN renal 95% | CAKI-1 renal 99.7% | A498 renal 77.5% | CCRF-CEM leukemia 109% | MOLT-4 leukemia 106%

Cc1nn2c(/C=C3/C(=O)Nc4ccc(Cl)cc43)c(-c3ccccc3)nc2s1
active: SNB-75 CNS -35.4% | TK-10 renal 6.61%
inactive: HCT-15 colon 57.1% | HT29 colon 35.1% | SNB-19 CNS 82.4% | U251 CNS 34.8% | PC-3 prostate 32.3% | SK-MEL-5 melanoma 26.3% | UACC-62 melanoma 39.3% | LOX IMVI melanoma 45.3% | SK-MEL-28 melanoma 29.2% | SK-MEL-2 melanoma 32.7% | SN12C renal 52.7% | UO-31 renal 29.6% | ACHN renal 30.1% | CAKI-1 renal 53.4% | A498 renal 43.8% | CCRF-CEM leukemia 50.7% | MOLT-4 leukemia 57.2%

COc1c(-c2c3sc(=O)[nH]c3nc3c2c(=O)[nH]n3C(C)C)cc2c(c1OC)OCO2
inactive: HCT-15 colon 99.6% | HT29 colon 102% | SNB-75 CNS 92.7% | SNB-19 CNS 98.7% | U251 CNS 97.9% | PC-3 prostate 92.6% | SK-MEL-5 melanoma 102% | UACC-62 melanoma 99.4% | LOX IMVI melanoma 92.3% | SK-MEL-28 melanoma 112% | SK-MEL-2 melanoma 85.3% | SN12C renal 95.5% | UO-31 renal 78.9% | TK-10 renal 98.7% | ACHN renal 91.4% | CAKI-1 renal 93.3% | A498 renal 57.2% | CCRF-CEM leukemia 95% | MOLT-4 leukemia 94.5%

FC(F)(F)c1ccc(-c2cnc(Cl)nc2NC2CCCCCC2)cc1
active: U251 CNS 5.17% | PC-3 prostate 1.08% | SK-MEL-5 melanoma -8.26% | SK-MEL-2 melanoma -4.24% | ACHN renal 5.68%
inactive: HCT-15 colon 75.7% | HT29 colon 19.1% | SNB-75 CNS 49.9% | SNB-19 CNS 31.2% | UACC-62 melanoma 16.2% | LOX IMVI melanoma 27.9% | SK-MEL-28 melanoma 37.6% | SN12C renal 18.2% | UO-31 renal 23.5% | TK-10 renal 32.1% | CAKI-1 renal 67.5% | A498 renal 89.9% | CCRF-CEM leukemia 26.3% | MOLT-4 leukemia 85.1%
